Assay results from PubChem BioAssay (NCATS).
Inconclusive results are not listed. Activity calls are given as the source filed them. Calls follow the shape of the dose curve; as a rule, active = well fitted inhibition curve with a large enough effect; inconclusive = small, poorly fitted or top-dose-only effect; inactive = flat fitted curve, though single readings scatter.

Columns and labels:
[1] = qHTS profiling for inhibitors of Plasmodium falciparum proliferation (AID 504749);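 as to activity, negative = inhibition: 0% = DMSO vehicle and full inhibition = artemisinin control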; as to all read-outs here: nearly all actives have a fitted effect of over 60% in size; conditions: P. falciparum in erythrocytes, SYBR Green DNA, 72 h; for activity, negative = inhibition: at 28.7 µM (top of the series)
Method in brief: (§1)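 Three-day growth assay of blood-stage parasites in erythrocytes (0.3% parasitemia, 2.5% hematocrit) at 37 C, 5% CO2, quantified by SYBR Green DNA staining after overnight detergent lysis.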

3D7 = assay: as above; conditions: P. falciparum in erythrocytes, SYBR Green DNA, 72 h; series mostly up to 28.7 µM
Method in brief: as §1

7G8 = assay: as above; conditions: P. falciparum in erythrocytes, SYBR Green DNA, 72 h; series mostly up to 28.7 µM
Method in brief: as §1

AA1029 = assay: as above; conditions: P. falciparum in erythrocytes, SYBR Green DNA, 72 h; series mostly up to 28.7 µM
Method in brief: as §1

AS120 = assay: as above; conditions: P. falciparum in erythrocytes, SYBR Green DNA, 72 h; series mostly up to 28.7 µM
Method in brief: as §1

ATS189 = assay: as above; conditions: P. falciparum in erythrocytes, SYBR Green DNA, 72 h; series mostly up to 28.7 µM
Method in brief: as §1

ATS95 = assay: as above; conditions: P. falciparum in erythrocytes, SYBR Green DNA, 72 h; series mostly up to 28.7 µM
Method in brief: as §1

C2A = assay: as above; conditions: P. falciparum in erythrocytes, SYBR Green DNA, 72 h; series mostly up to 28.7 µM
Method in brief: as §1

CP185 = assay: as above; conditions: P. falciparum in erythrocytes, SYBR Green DNA, 72 h; series mostly up to 28.7 µM
Method in brief: as §1

CP191 = assay: as above; conditions: P. falciparum in erythrocytes, SYBR Green DNA, 72 h; series mostly up to 28.7 µM
Method in brief: as §1

CP192 = assay: as above; conditions: P. falciparum in erythrocytes, SYBR Green DNA, 72 h; series mostly up to 28.7 µM
Method in brief: as §1

CP194 = assay: as above; conditions: P. falciparum in erythrocytes, SYBR Green DNA, 72 h; series mostly up to 28.7 µM
Method in brief: as §1

CP201 = assay: as above; conditions: P. falciparum in erythrocytes, SYBR Green DNA, 72 h; series mostly up to 28.7 µM
Method in brief: as §1

CP211 = assay: as above; conditions: P. falciparum in erythrocytes, SYBR Green DNA, 72 h; series mostly up to 28.7 µM
Method in brief: as §1

CP215 = assay: as above; conditions: P. falciparum in erythrocytes, SYBR Green DNA, 72 h; series mostly up to 28.7 µM
Method in brief: as §1

CP217 = assay: as above; conditions: P. falciparum in erythrocytes, SYBR Green DNA, 72 h; series mostly up to 28.7 µM
Method in brief: as §1

CP237 = assay: as above; conditions: P. falciparum in erythrocytes, SYBR Green DNA, 72 h; series mostly up to 28.7 µM
Method in brief: as §1

CP238 = assay: as above; conditions: P. falciparum in erythrocytes, SYBR Green DNA, 72 h; series mostly up to 28.7 µM
Method in brief: as §1

CP247 = assay: as above; conditions: P. falciparum in erythrocytes, SYBR Green DNA, 72 h; series mostly up to 28.7 µM
Method in brief: as §1

CP203 = assay: as above; conditions: P. falciparum in erythrocytes, SYBR Green DNA, 72 h; series mostly up to 28.7 µM
Method in brief: as §1
Potency is read from the fitted curve at half-maximal effect.

CC1=CCC(C(C)(C)O)CC1 (stereo not drawn)
inactive: activity, negative = inhibition ([1]; parasite line A) 7.42% | activity, negative = inhibition ([1]; parasite line B) 12.4% | Potency (3D7) | Potency (7G8) | Potency (AA1029) | Potency (AS120) | Potency (ATS189) | Potency (ATS95) | Potency (C2A) | Potency (CP185) | Potency (CP191) | Potency (CP192) | Potency (CP194) | Potency (CP201) | Potency (CP211) | Potency (CP215) | Potency (CP217) | Potency (CP237) | Potency (CP238) | Potency (CP247)

IC(I)I
inactive: activity, negative = inhibition ([1]; parasite line A) 0.888% | activity, negative = inhibition ([1]; parasite line B) 2.57% | Potency (3D7) | Potency (7G8) | Potency (AA1029) | Potency (AS120) | Potency (ATS189) | Potency (ATS95) | Potency (C2A) | Potency (CP185) | Potency (CP191) | Potency (CP194) | Potency (CP201) | Potency (CP211) | Potency (CP217) | Potency (CP237) | Potency (CP238) | Potency (CP247)

O=C(O)c1cc(O)c2c(c1)[O][Bi][O]2
inactive: activity, negative = inhibition ([1]; parasite line A) -9.75% | activity, negative = inhibition ([1]; parasite line B) 14.4% | Potency (3D7) | Potency (7G8) | Potency (AA1029) | Potency (AS120) | Potency (ATS189) | Potency (ATS95) | Potency (C2A) | Potency (CP185) | Potency (CP191) | Potency (CP192) | Potency (CP194) | Potency (CP201) | Potency (CP211) | Potency (CP217) | Potency (CP237) | Potency (CP238) | Potency (CP247)

CN=C(NC#N)Nc1ccc(C2=NNC(=O)C[C@@H]2C)cc1
inactive: activity, negative = inhibition ([1]; parasite line A) 13.8% | activity, negative = inhibition ([1]; parasite line B) 8.03% | Potency (3D7) | Potency (7G8) | Potency (AA1029) | Potency (AS120) | Potency (ATS189) | Potency (ATS95) | Potency (C2A) | Potency (CP185) | Potency (CP191) | Potency (CP217) | Potency (CP237) | Potency (CP238) | Potency (CP247)

Nc1ncnc2c1ncn2[C@@H]1O[C@H](COP(=O)(O)OP(=O)(O)OP(=O)(O)O)[C@@H](O)[C@H]1O
inactive: activity, negative = inhibition ([1]; parasite line A) 19.4% | activity, negative = inhibition ([1]; parasite line B) 9.47% | Potency (3D7) | Potency (7G8) | Potency (AA1029) | Potency (AS120) | Potency (ATS189) | Potency (ATS95) | Potency (C2A) | Potency (CP185) | Potency (CP191) | Potency (CP192) | Potency (CP194) | Potency (CP201) | Potency (CP211) | Potency (CP215) | Potency (CP217) | Potency (CP237) | Potency (CP238) | Potency (CP247)

NC(=O)c1ncn(C2OC(CO)C(O)C2O)n1 (stereo not drawn)
inactive: activity, negative = inhibition ([1]; parasite line A) -11.3% | activity, negative = inhibition ([1]; parasite line B) -20.5% | Potency (3D7) | Potency (AA1029) | Potency (AS120) | Potency (ATS189) | Potency (ATS95) | Potency (CP185) | Potency (CP191) | Potency (CP192) | Potency (CP194) | Potency (CP201) | Potency (CP211) | Potency (CP215) | Potency (CP217) | Potency (CP237) | Potency (CP238) | Potency (CP247)
active: Potency (7G8) 7.94 µM

CCCCCCCCCCCCCC[n+]1ccc(C)cc1
active: Potency ([1]; parasite line A) 2.51 µM | Potency ([1]; parasite line B) 5.62 µM | Potency (3D7) 2.51 µM | Potency (7G8) 1.12 µM | Potency (AA1029) 3.98 µM | Potency (AS120) 3.55 µM | Potency (ATS189) 5.62 µM | Potency (ATS95) 2.82 µM | Potency (C2A) 3.16 µM | Potency (CP185) 5.01 µM | Potency (CP191) 2.82 µM | Potency (CP192) 4.78 µM | Potency (CP194) 4.26 µM | Potency (CP201) 4.78 µM | Potency (CP211) 3.38 µM | Potency (CP215) 4.26 µM | Potency (CP217) 3.98 µM | Potency (CP237) 3.55 µM | Potency (CP238) 4.47 µM | Potency (CP247) 3.98 µM

COC(F)(F)C(Cl)Cl
inactive: activity, negative = inhibition ([1]; parasite line A) 16.9% | activity, negative = inhibition ([1]; parasite line B) -4.97% | Potency (3D7) | Potency (7G8) | Potency (AA1029) | Potency (AS120) | Potency (ATS189) | Potency (ATS95) | Potency (C2A) | Potency (CP185) | Potency (CP191) | Potency (CP192) | Potency (CP194) | Potency (CP201) | Potency (CP211) | Potency (CP215) | Potency (CP217) | Potency (CP237) | Potency (CP238) | Potency (CP247)

C[C@@H]1CCC2[C@@H](C)[C@@H](O)O[C@@H]3O[C@@]4(C)CC[C@@H]1[C@@]23OO4 (stereo partly drawn)
active: Potency ([1]; parasite line A) 0.0014 µM | Potency ([1]; parasite line B) 0.0018 µM | Potency (3D7) 0.0035 µM | Potency (7G8) 0.0008 µM | Potency (AA1029) 0.0022 µM | Potency (AS120) 0.0016 µM | Potency (ATS189) 0.0022 µM | Potency (ATS95) 0.0022 µM | Potency (C2A) 0.0022 µM | Potency (CP185) 0.0025 µM | Potency (CP191) 0.0032 µM | Potency (CP192) 0.0043 µM | Potency (CP194) 0.006 µM | Potency (CP201) 0.0107 µM | Potency (CP211) 0.0054 µM | Potency (CP215) 0.0048 µM | Potency (CP217) 0.0028 µM | Potency (CP237) 0.0016 µM | Potency (CP238) 0.0022 µM | Potency (CP247) 0.0032 µM

COC(=O)C1=C(C#N)NC(C)=C(C(=O)OC(C)C)C1c1cccc([N+](=O)[O-])c1 (stereo not drawn)
active: Potency ([1]; parasite line A) 8.91 µM | Potency ([1]; parasite line B) 11.2 µM | Potency (3D7) 8.91 µM | Potency (7G8) 10 µM | Potency (AA1029) 11.2 µM | Potency (AS120) 8.91 µM | Potency (ATS189) 11.2 µM | Potency (ATS95) 11.2 µM | Potency (C2A) 11.2 µM | Potency (CP185) 7.94 µM | Potency (CP191) 11.2 µM | Potency (CP194) 12 µM | Potency (CP203) 7.57 µM | Potency (CP211) 9.53 µM | Potency (CP217) 11.2 µM | Potency (CP238) 10 µM | Potency (CP247) 8.91 µM
